This passage reports growth inhibition results from PubChem BioAssay (NCI).

The panel holds about 79,000 compounds, 15% with a hit somewhere; the sample as a whole holds those more often. Unmarked numbers belong to inactive results. Active and inactive are the calls of the source. No stated cut-off is given here; in the data, active means growth inhibition above about 70%; inactive means the rest.

Assay [1] can be described thus: NCI Yeast Anticancer Drug Screen. Data for the rad50 strain (AID 155).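 Further: 0% = growth of vehicle-only cultures of the same strain.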 As to conditions: S. cerevisiae rad50 strain growth inhibition; at 50.0 µM; stronger effect = higher value. An outline of the steps:
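DNA repair mutant yeast, compound exposure, growth read-out; inhibition is taken relative to vehicle.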

The nature of assay [2]: NCI Yeast Anticancer Drug Screen. Data for the mec2-1 strain (AID 157). As to conditions: S. cerevisiae mec2-1 strain, at 50.0 µM, stronger effect = higher value. An outline of the steps:
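Strain: mec2-1 (DNA repair/cell cycle alteration). Compound exposure, then growth measured; inhibition expressed relative to vehicle.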

Assay [3] can be described thus: NCI Yeast Anticancer Drug Screen. Data for the sgs1 mgt1 strain (AID 161).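 Further: 0% = growth of cultures given vehicle only.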 Conditions: S. cerevisiae sgs1 mgt1 strain, at 50.0 µM, stronger effect = higher value. Summed up: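 Genetically altered yeast, compound exposure, growth inhibition relative to vehicle.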
Assay [4] is described as follows: NCI Yeast Anticancer Drug Screen. Data for the cln2 rad14 strain (AID 165).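 Further: 0% = growth equal to vehicle treated cultures.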 As to conditions: S. cerevisiae cln2 rad14 strain, at 50.0 µM, stronger effect = higher value. Summed up: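 Compounds are applied to the cln2 rad14 yeast strain, and growth is then compared with that of vehicle-treated cultures to give inhibition.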
The nature of assay [5]: NCI Yeast Anticancer Drug Screen. Data for the bub3 strain (AID 167). Conditions: S. cerevisiae bub3 mutant strain, at 50.0 µM, stronger effect = higher value. Summed up: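 In this screen, a yeast mutant lacking normal mitotic checkpoint function is challenged with compound. Relative growth versus vehicle gives the inhibition value.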
Assay [6] is described as follows: NCI Yeast Anticancer Drug Screen. Data for the mlh1 rad18 strain (AID 175). As to conditions: S. cerevisiae mlh1 rad18 strain growth inhibition; at 50.0 µM; stronger effect = higher value. Summed up:
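Read-out is yeast growth inhibition, calculated against vehicle-only controls. The compound was applied to a strain engineered with DNA damage repair alterations.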

Regarding `CC(C)C(NC(=O)OC(c1ccccc1)c1ccccc1)C(=O)NC(CSC(c1ccccc1)(c1ccccc1)c1ccccc1)C(=O)NCC(=O)OCc1ccccc1` (stereo unspecified), the growth inhibition is 4.45% in assay [1]; 5.75% in assay [2]; 4.55% in assay [3]; -19.1% in assay [4]; -10.8% in assay [5]; 27.2% in assay [6].
In the case of `O=C(OCCCl)C1OC(n2cc(F)c(=O)[nH]c2=O)CC1O` (stereo unspecified), the growth inhibition in assay [1] was 23.4%; in assay [2], 3.35%; in assay [3], 2.5%; in assay [4] it was 8.7%; in assay [5], 2.55%; in assay [6], -3.1%.
For the compound `CC(C)CCOc1ccc(C(N)=S)c2ccccc12`, the growth inhibition in assay [1] is 80% (active); in assay [2], 96.8% (active); in assay [3], 96.4% (active); in assay [4], 68.5%; in assay [5], 84% (active); in assay [6], 95.2% (active).
`CCCCCC(C#N)CCC(C)=O` (stereo unspecified): the growth inhibition in assay [1] is -6.7%; in assay [2], -9.15%; in assay [3], -9.3%; in assay [4] it was -6.2%; in assay [5], -0.95%; in assay [6], -10%.
`Cc1ccc2c(c1)c(C)c(C)c(=O)n2C`: the growth inhibition in assay [1] is 21.2%; in assay [2], -8.7%; in assay [3] it was -1.5%; in assay [4] it was 13.2%; in assay [5], 1.9%; in assay [6], 10.1%.
For `CCOC(=O)Oc1ccc(C(=O)Oc2cc(Cl)c(Cl)cc2Cl)cc1OC`, the growth inhibition is 3.9% in assay [1]; 4.7% in assay [2]; 3.25% in assay [3]; 18% in assay [4]; -13.9% in assay [5]; 7% in assay [6].
On to `O=C(O)c1ccc(CC2CCCC2)cc1`, for which the growth inhibition is 30.8% in assay [1]; 25.9% in assay [2]; 21.4% in assay [3]; -8.2% in assay [4]; -2.35% in assay [5]; 8.85% in assay [6].
Regarding `COc1ccc(C(=O)C[n+]2cc(Br)cc(Br)c2)cc1`, the growth inhibition was 7.9% in assay [1]; -12.8% in assay [2]; -7% in assay [3]; -3.95% in assay [4]; 14.1% in assay [5]; -8.95% in assay [6].
Regarding `Nc1cccc(-c2nc3ncnc(N)c3[nH]2)c1`, the growth inhibition is 8.6% in assay [1]; -2.15% in assay [2]; -5.5% in assay [3]; -46.9% in assay [4]; -18.5% in assay [5]; -11.2% in assay [6].
On to `COc1cccc(Nc2sc(C(=O)c3cc4cc(Cl)ccc4o3)c(N)c2C#N)c1`, for which the growth inhibition was -11.1% in assay [1]; -8.65% in assay [2]; -20.6% in assay [3]; -2.75% in assay [4]; -3.55% in assay [5]; -7.55% in assay [6].
`CCCCCCCCCCCCCCCCCCCCCCCCCC`: the growth inhibition is -11.4% in assay [1]; -2.55% in assay [2]; -19.2% in assay [3]; 19.9% in assay [4]; -0.05% in assay [5]; 5.6% in assay [6].
As to `NS(=O)(=O)c1ccc(NC(=O)C2C(=O)N(c3ccc(S(N)(=O)=O)cc3)C(=O)/C2=N/O)cc1` (stereo unspecified), the growth inhibition in assay [1] is 9.55%; in assay [2], 0.25%; in assay [3], 9.8%; in assay [4] it was -26.4%; in assay [5], 2%; in assay [6], 33.1%.
In the case of `Cc1cccc(N=Nc2c(-c3ccccc3)nn(C(N)=S)c2C)c1C`, the growth inhibition was -19.8% in assay [1]; -30.4% in assay [2]; -18.4% in assay [3]; -221% in assay [4]; -9.95% in assay [5]; -7.75% in assay [6].
`O=[N+]([O-])c1ccc2oc(=Nc3ccccc3)c(Nc3ccccc3)nc2c1`: the growth inhibition in assay [1] was -21.4%; in assay [2] it was 11.4%; in assay [3], -18.6%; in assay [4], 15.9%; in assay [5], 6.75%; in assay [6], 6.25%.
On to `Cc1cc2nc(/N=C/c3nc(O)c(C)[nH]3)[nH]c2cc1C`, for which the growth inhibition in assay [1] was 33.2%; in assay [2], 22.4%; in assay [3], 59%; in assay [4], 20.4%; in assay [5], 14.1%; in assay [6], 56%.
As to `O=S(=O)(O)CCCO`, the growth inhibition is 0.4% in assay [1]; -44.3% in assay [2]; -14.7% in assay [3]; -1.05% in assay [4]; -0.45% in assay [5]; -2.4% in assay [6].
With `CCOc1ccc(NC(=O)C(Br)C(Br)C(=O)O)cc1` (stereo unspecified), the growth inhibition in assay [1] is 85.7% (active); in assay [2], 98.5% (active); in assay [3] it was 96.8% (active); in assay [4], 95.4% (active); in assay [5] it was 98.5% (active); in assay [6] it was 94.6% (active).
As to `CCCCCCCCCCCO`, the growth inhibition in assay [1] is -5.75%; in assay [2], -13.2%; in assay [3], -3.8%; in assay [4] it was -6.8%; in assay [5], 2.15%; in assay [6], -18.8%.
With `CC(=O)C(/C=N\N=C(/C)c1cn[nH]c1C)=C(/C)O`, the growth inhibition in assay [1] was -54.8%; in assay [2], -21.6%; in assay [3], -18.7%; in assay [4], -58.1%; in assay [5], 8.6%; in assay [6] it was -18.6%.
Regarding `CCOC(=O)/C=C(\Nc1ccc(C(c2ccccc2)(c2ccccc2)c2ccccc2)cc1)C(=O)OCC`, the growth inhibition in assay [1] was 38.2%; in assay [2] it was 9.9%; in assay [3] it was 32%; in assay [4], 20.2%; in assay [5], -7.3%; in assay [6], 27.1%.
Consider `Cc1ccc(S(=O)(=O)N2CN(S(=O)(=O)c3ccc(C)cc3)CN(S(=O)(=O)c3ccc(C)cc3)C2)cc1`, for which the growth inhibition in assay [1] was -29.4%; in assay [2], -32.2%; in assay [3], -22.8%; in assay [4], -6.9%; in assay [5] it was -40.3%; in assay [6] it was -24.8%.
